# PubChem BioAssay (EPA / NIEHS)
# Active and inactive are the calls of the source. How the source made its calls: active means hit-call score of the fitted dose curve at least 0.9, where 1 is the maximum; inactive means score below 0.9.
# Experiments:
# [1] = read-out: urokinase plasminogen activator (uPA), PLAU (gene 5328); experiment: BSK_KF3CT_uPA: BioMAP Diversity Plus: KF3CT Assay for urokinase plasminogen activator (uPA) Biomarker Activity (AID 2283075); conditions: primary human keratinocytes with fibroblasts; actives raise or lower the signal
# In short: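 ELISA read-out of uPA 24 h after dosing human skin keratinocytes co-cultured with foreskin fibroblasts. Signal change fitted both ways relative to DMSO; sulforhodamine B on parallel cultures marks overt cytotoxicity.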
# [2] = read-out: E-selectin (Homo sapiens) (UniProt P16581); experiment: BSK_LPS_Eselectin: BioMAP Diversity Plus: LPS Assay for Eselectin Biomarker Activity (AID 2283077); conditions: primary human HUVEC with PBMC; actives raise or lower the signal
# In short: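 Human umbilical vein endothelial cells co-cultured with PBMC under LPS stimulation; cell-surface E-selectin measured by ELISA 24 h after dosing. Change in either direction versus DMSO, with SRB total-protein staining in parallel cultures for cytotoxicity.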
# [3] = read-out: Interleukin-8 (IL8), CXCL8 (gene 3576); experiment: BSK_LPS_IL8: BioMAP Diversity Plus: LPS Assay for Interleukin-8 (IL8) Biomarker Activity (AID 2283078); conditions: primary human HUVEC with PBMC; actives raise or lower the signal
# In short: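 Human umbilical vein endothelial cells co-cultured with PBMC, LPS-stimulated, exposed to compound for 24 h. IL-8 quantified by ELISA; fitted in both directions against DMSO, with SRB total-protein staining of parallel cultures for cytotoxicity.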
# [4] = BSK_LPS_SRB: Viability Assessment in the BioMAP Diversity Plus: LPS Assay (AID 2283079); conditions: primary human HUVEC with PBMC;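 further: total protein by sulforhodamine B absorbance as a cytotoxicity measure; measured one day after compound addition; fitted in both directions against DMSO so loss or gain of signal counts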
# In short: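 Co-culture of human umbilical vein endothelial cells and PBMC, read 24 h after dosing. Total protein by 0.1% SRB staining after 10% TCA fixation, absorbance at 560 nm; bidirectional fit against DMSO.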
# [5] = read-out: Monocyte Chemoattractant Protein-1 (MCP1), CCL2 (gene 6347); experiment: BSK_LPS_MCP1: BioMAP Diversity Plus: LPS Assay for Monocyte Chemoattractant Protein-1 (MCP1) Biomarker Activity (AID 2283081); conditions: primary human HUVEC with PBMC; actives raise or lower the signal;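 on AC50: secreted MCP-1 protein quantified by ELISA in culture supernatant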
# In short: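 Human umbilical vein endothelial cells co-cultured with PBMC, LPS-stimulated; secreted MCP-1 measured by ELISA 24 h after compound addition. Bidirectional curve fitting against DMSO baseline; SRB total-protein staining in parallel cultures for cytotoxicity.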
# [6] = BSK_LPS_PGE2: BioMAP Diversity Plus: LPS Assay for Prostaglandin E2 (PGE2) Biomarker Activity (AID 2283082); conditions: primary human HUVEC with PBMC; actives raise or lower the signal;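 on AC50: secreted prostaglandin E2 measured by ELISA in LPS-stimulated co-culture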
# In short: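 PGE2 release measured by ELISA in an LPS-activated co-culture of human umbilical vein endothelial cells and peripheral blood mononuclear cells, read at 24 h post-dosing. DMSO served as baseline for bidirectional curve fitting.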
# [7] = read-out: Macrophage colony-stimulating factor (MCSF), CSF1 (gene 1435); experiment: BSK_LPS_MCSF: BioMAP Diversity Plus: LPS Assay for Macrophage colony-stimulating factor (MCSF) Biomarker Activity (AID 2283083); conditions: primary human HUVEC with PBMC; actives raise or lower the signal
# In short: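 HUVEC–PBMC co-culture, M-CSF measured by ELISA 24 h after chemical dosing. Fitted in both directions relative to DMSO as negative control; overt cytotoxicity assessed by SRB total-protein staining in parallel cultures.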
# [8] = read-out: Tissue Factor, F3 (gene 2152); experiment: BSK_LPS_TissueFactor: BioMAP Diversity Plus: LPS Assay for Tissue Factor Biomarker Activity (AID 2283084); conditions: primary human HUVEC with PBMC; actives raise or lower the signal
# In short: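 Human umbilical vein endothelial cells co-cultured with PBMC were dosed with compound. Cell-surface CD142 was measured by ELISA 24 h later. Activity was fitted bidirectionally against DMSO, with SRB total-protein staining in parallel cultures for cytotoxicity.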
# [9] = read-out: Tumor necrosis factor (Homo sapiens) (UniProt P01375); experiment: BSK_LPS_TNFa: BioMAP Diversity Plus: LPS Assay for Tumour Necrosis Factor alpha (TNFa) Biomarker Activity (AID 2283085); conditions: primary human HUVEC with PBMC; actives raise or lower the signal;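 on AC50: TNFa protein level quantified by ELISA in the co-culture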
# In short: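 TNFa was quantified by ELISA in LPS-activated co-cultures of human endothelial cells and PBMC, 24 h post-dosing. Both increases and decreases versus DMSO were fitted.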
# [10] = read-out: Vascular cell adhesion molecule 1 (VCAM1), VCAM1 (gene 7412); experiment: BSK_LPS_VCAM1: BioMAP Diversity Plus: LPS Assay for Vascular cell adhesion molecule 1 (VCAM1) Biomarker Activity (AID 2283086); conditions: primary human HUVEC with PBMC; actives raise or lower the signal
# In short: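 VCAM-1 quantified by ELISA in an LPS-activated co-culture of human endothelial cells and peripheral blood mononuclear cells, read 24 h post-treatment. Fitted in both directions versus DMSO; parallel SRB staining flags overt cytotoxicity.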
# CD38, CD38 (gene 952) = experiment: BSK_SAg_CD38: BioMAP Diversity Plus: SAg Assay for CD38 Biomarker Activity (AID 2283087); conditions: primary human HUVEC with PBMC; actives raise or lower the signal
# In short: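 CD38 quantified by ELISA (fluorescence) in a superantigen-activated endothelial cell–PBMC co-culture at 24 h post-dose. Activity fitted in both directions relative to DMSO; parallel SRB and Alamar Blue cytotoxicity read-outs.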
# CD40, CD40 (gene 958) = experiment: BSK_SAg_CD40: BioMAP Diversity Plus: SAg Assay for CD40 Biomarker Activity (AID 2283088); conditions: primary human HUVEC with PBMC; actives raise or lower the signal
# In short: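 HUVEC plus PBMC co-culture, superantigen-activated, with CD40 read by ELISA 24 h after dosing. Curves fitted in both directions against DMSO. Overt cytotoxicity checked by parallel SRB total-protein staining.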
# CD69, CD69 (gene 969) = experiment: BSK_SAg_CD69: BioMAP Diversity Plus: SAg Assay for CD69 Biomarker Activity (AID 2283089); conditions: primary human HUVEC with PBMC; actives raise or lower the signal;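 on AC50: cell surface CD69 protein quantified by ELISA with fluorescence detection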
# In short: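 Primary human vascular co-culture (umbilical vein endothelium with peripheral blood mononuclear cells) exposed to test chemical for 24 h. CD69 levels quantified by fluorescence ELISA; DMSO served as negative control for bidirectional fitting.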
# [11] = read-out: Monocyte Chemoattractant Protein-1 (MCP1), CCL2 (gene 6347); experiment: BSK_SAg_MCP1: BioMAP Diversity Plus: SAg Assay for Monocyte Chemoattractant Protein-1 (MCP1) Biomarker Activity (AID 2283090); conditions: primary human HUVEC with PBMC; actives raise or lower the signal
# In short: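 Values derive from bidirectional fitting of ELISA-measured MCP1 against DMSO controls. Readings were taken 24 h after dosing human vascular endothelial cells co-cultured with peripheral blood mononuclear cells under superantigen stimulation.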
# [12] = read-out: E-selectin (Homo sapiens) (UniProt P16581); experiment: BSK_SAg_Eselectin: BioMAP Diversity Plus: SAg Assay for Eselectin Biomarker Activity (AID 2283091); conditions: primary human HUVEC with PBMC; actives raise or lower the signal
# In short: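 Human umbilical vein endothelial cells co-cultured with peripheral blood mononuclear cells, SAg system. E-selectin is measured by ELISA 24 h after dosing and fitted bidirectionally against DMSO. Cytotoxicity is checked by SRB staining of parallel cultures.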
# [13] = read-out: Monokine induced gamma interferon (MIG), CXCL9 (gene 4283); experiment: BSK_SAg_MIG: BioMAP Diversity Plus: SAg Assay for Monokine induced gamma interferon (MIG) Biomarker Activity (AID 2283092); conditions: primary human HUVEC with PBMC; actives raise or lower the signal
# In short: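 Endothelial cells and PBMC were co-cultured, exposed to test chemicals, and sampled 24 h later. MIG was measured by ELISA, and responses were fitted in both directions relative to DMSO.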
# [14] = read-out: Interleukin-8 (IL8), CXCL8 (gene 3576); experiment: BSK_SAg_IL8: BioMAP Diversity Plus: SAg Assay for Interleukin-8 (IL8) Biomarker Activity (AID 2283094); conditions: primary human HUVEC with PBMC; actives raise or lower the signal
# In short: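 ELISA readout of IL-8 from a superantigen-activated endothelial/PBMC primary human co-culture, taken 24 h post-dosing and fitted in both directions against DMSO; parallel SRB total-protein staining flags overt cytotoxicity.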
# [15] = read-out: Interleukin-1 alpha (IL1a), IL1A (gene 3552); experiment: BSK_LPS_IL1a: BioMAP Diversity Plus: LPS Assay for Interleukin-1 alpha (IL1a) Biomarker Activity (AID 2283080); conditions: primary human HUVEC with PBMC; actives raise or lower the signal
# In short: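 Human umbilical vein endothelial cells co-cultured with PBMC and stimulated with LPS; IL-1a measured by ELISA 24 h after dosing. Bidirectional fitting against DMSO; cytotoxicity checked by SRB staining in parallel cultures.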
# [16] = BSK_SAg_PBMCCytotoxicity: PBMC Cytotoxicity Assessment in the BioMAP Diversity Plus: SAg Assay (AID 2283093); conditions: primary human HUVEC with PBMC;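 further: PBMC viability measured as Alamar Blue reduction fluorescence at 546/580 nm; fitted both ways against DMSO so a hit may be loss or gain of signal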
# In short: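 Alamar Blue reduction (6 h, ex/em 546/580 nm) read after 90 h culture of PBMC pre-dosed 1 h then stimulated with SEB plus TSST-1, 20 ng/mL each. Gain or loss of signal fitted relative to DMSO.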
# E-selectin (Homo sapiens), sequence (P16581 whole entry, looked up): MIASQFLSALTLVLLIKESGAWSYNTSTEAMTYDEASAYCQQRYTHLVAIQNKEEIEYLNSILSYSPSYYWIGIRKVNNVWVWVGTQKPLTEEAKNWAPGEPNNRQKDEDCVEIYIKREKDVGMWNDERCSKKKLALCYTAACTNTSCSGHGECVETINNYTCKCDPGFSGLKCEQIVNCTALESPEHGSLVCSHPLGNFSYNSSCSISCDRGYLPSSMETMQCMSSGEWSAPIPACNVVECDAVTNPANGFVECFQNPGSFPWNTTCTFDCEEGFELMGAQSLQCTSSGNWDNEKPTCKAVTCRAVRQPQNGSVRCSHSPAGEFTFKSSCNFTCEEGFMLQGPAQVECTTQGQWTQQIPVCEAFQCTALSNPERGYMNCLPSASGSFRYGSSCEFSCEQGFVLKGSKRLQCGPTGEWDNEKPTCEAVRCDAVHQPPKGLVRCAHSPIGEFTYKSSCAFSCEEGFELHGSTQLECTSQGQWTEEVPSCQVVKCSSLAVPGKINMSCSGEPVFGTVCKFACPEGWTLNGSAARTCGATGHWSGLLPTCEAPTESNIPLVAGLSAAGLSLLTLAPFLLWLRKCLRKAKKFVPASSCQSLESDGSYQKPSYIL
# Tumor necrosis factor (Homo sapiens), sequence (P01375 whole entry, looked up): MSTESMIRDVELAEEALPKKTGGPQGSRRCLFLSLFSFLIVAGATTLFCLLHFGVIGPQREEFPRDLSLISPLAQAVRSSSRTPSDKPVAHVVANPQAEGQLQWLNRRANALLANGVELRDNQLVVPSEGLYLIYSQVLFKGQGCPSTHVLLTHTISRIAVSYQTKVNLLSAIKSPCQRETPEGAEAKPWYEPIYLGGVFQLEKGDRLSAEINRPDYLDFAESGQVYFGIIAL
smiles,measurement,setting,value
Nc1ccc(Nc2ccccc2)cc1,outcome,[1],inactive
same,AC50,[2],12.9 µM (active)
same,AC50,[3],11.2 µM (active)
same,outcome,[4],inactive
same,AC50,[5],8.02 µM (active)
same,AC50,[6],1.44 µM (active)
same,AC50,[7],8.31 µM (active)
same,outcome,[8],inactive
same,AC50,[9],20 µM (active)
same,AC50,[10],7.32 µM (active)
same,AC50,"CD38, CD38 (gene 952)",3.97 µM (active)
same,AC50,"CD40, CD40 (gene 958)",3.97 µM (active)
same,AC50,"CD69, CD69 (gene 969)",3.97 µM (active)
same,AC50,[11],9.88 µM (active)
same,AC50,[12],2.72 µM (active)
same,AC50,[13],15.7 µM (active)
same,AC50,[14],8.78 µM (active)
CC[C@H]1CC[C@H](NCc2cc3c(cc2OC)[C@H]2C[C@H]2C(=O)N3C)[C@H](c2ccccc2)N1,outcome,[1],inactive
same,outcome,[2],inactive
same,outcome,[3],inactive
same,outcome,[4],inactive
same,outcome,[15],inactive
same,outcome,[5],inactive
same,outcome,[6],inactive
same,outcome,[7],inactive
same,outcome,[8],inactive
same,outcome,[9],inactive
same,outcome,[10],inactive
same,outcome,"CD40, CD40 (gene 958)",inactive
same,outcome,"CD69, CD69 (gene 969)",inactive
same,outcome,[11],inactive
same,outcome,[12],inactive
same,outcome,[13],inactive
same,outcome,[16],inactive
same,outcome,[14],inactive
NC(=O)NO,outcome,[1],inactive
same,outcome,[2],inactive
same,outcome,[3],inactive
same,outcome,[4],inactive
same,outcome,[15],inactive
same,outcome,[5],inactive
same,outcome,[6],inactive
same,outcome,[7],inactive
same,outcome,[8],inactive
same,outcome,[9],inactive
same,outcome,[10],inactive
same,outcome,"CD38, CD38 (gene 952)",inactive
same,outcome,"CD40, CD40 (gene 958)",inactive
same,outcome,"CD69, CD69 (gene 969)",inactive
same,outcome,[11],inactive
same,outcome,[12],inactive
same,outcome,[13],inactive
same,outcome,[14],inactive
CC/C(=C\C(=N/O)C(N)=O)C(C)[N+](=O)[O-] (stereo not drawn),outcome,[1],inactive
same,outcome,[2],inactive
same,outcome,[3],inactive
same,outcome,[4],inactive
same,outcome,[15],inactive
same,outcome,[5],inactive
same,outcome,[6],inactive
same,outcome,[7],inactive
same,outcome,[8],inactive
same,outcome,[9],inactive
same,outcome,[10],inactive
same,outcome,"CD40, CD40 (gene 958)",inactive
same,outcome,"CD69, CD69 (gene 969)",inactive
same,outcome,[11],inactive
same,outcome,[12],inactive
same,outcome,[13],inactive
same,outcome,[16],inactive
same,outcome,[14],inactive
CC1(C)C(=O)N(Br)C(=O)N1Br,outcome,[1],inactive
same,outcome,[2],inactive
same,outcome,[3],inactive
same,outcome,[4],inactive
same,outcome,[15],inactive
same,outcome,[5],inactive
same,outcome,[6],inactive
same,outcome,[7],inactive
same,outcome,[8],inactive
same,outcome,[9],inactive
same,outcome,[10],inactive
same,outcome,"CD40, CD40 (gene 958)",inactive
same,outcome,"CD69, CD69 (gene 969)",inactive
same,outcome,[11],inactive
same,outcome,[12],inactive
same,outcome,[13],inactive
same,outcome,[14],inactive
